Measured values from PubChem BioAssay AID488969 (Vanderbilt High Throughput Screening Facility, 2010).
The full ranking holds about 110,000 compounds; the median of “z-score” is about -0.1, and the highest 2% start at about 2. The sample holds the highest values, similar compounds and a random draw of the others, so the mix is not that of the screen. Active and inactive are the calls of the source.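 The calls were made as follows: active = z-score in the third read window above 3 or below -3; inactive = the rest.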

molecular target: Metabotropic glutamate receptor 8 (Rattus norvegicus) (UniProt P70579); experiment: rat mGluR8 modulators via GIRK flux, primary screen, cell-based, thallium flux, HTS (AID 488969); conditions: HEK293 rat mGluR8, GIRK (G protein-gated inwardly rectifying potassium channel) thallium flux, FluoZin2; at 10 µM; stronger effect = higher value; submaximal glutamate (EC20) added with thallium
Sequence (P70579 whole entry, looked up): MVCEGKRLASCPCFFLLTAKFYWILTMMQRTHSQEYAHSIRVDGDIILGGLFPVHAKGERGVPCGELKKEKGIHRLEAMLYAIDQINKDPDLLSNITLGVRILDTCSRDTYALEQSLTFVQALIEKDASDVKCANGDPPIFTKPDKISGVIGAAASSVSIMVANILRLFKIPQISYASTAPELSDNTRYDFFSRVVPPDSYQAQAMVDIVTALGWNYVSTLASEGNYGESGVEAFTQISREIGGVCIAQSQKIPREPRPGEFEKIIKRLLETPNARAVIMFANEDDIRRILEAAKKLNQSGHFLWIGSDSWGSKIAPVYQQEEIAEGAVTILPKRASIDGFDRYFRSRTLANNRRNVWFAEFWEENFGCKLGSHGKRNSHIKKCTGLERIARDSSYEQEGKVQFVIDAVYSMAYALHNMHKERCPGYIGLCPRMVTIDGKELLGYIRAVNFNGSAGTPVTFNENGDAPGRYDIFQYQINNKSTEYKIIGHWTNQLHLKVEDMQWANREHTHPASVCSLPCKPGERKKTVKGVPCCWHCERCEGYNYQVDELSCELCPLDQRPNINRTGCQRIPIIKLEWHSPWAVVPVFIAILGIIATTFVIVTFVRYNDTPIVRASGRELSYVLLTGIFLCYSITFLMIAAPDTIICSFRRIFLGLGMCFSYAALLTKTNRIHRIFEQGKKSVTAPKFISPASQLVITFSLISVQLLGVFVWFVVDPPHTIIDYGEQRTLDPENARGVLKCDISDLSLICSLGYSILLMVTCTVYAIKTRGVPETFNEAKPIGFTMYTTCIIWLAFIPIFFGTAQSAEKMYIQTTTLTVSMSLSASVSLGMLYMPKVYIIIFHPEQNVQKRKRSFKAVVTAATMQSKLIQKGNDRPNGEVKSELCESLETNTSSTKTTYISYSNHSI

| SMILES | z-score |
| --- | --- |
| O=C(NNC(=O)c1cccs1)c1ccc(Br)o1 | -0.207 |
| CS(=O)(=O)N(CCc1ccccc1)CC(=O)NCc1cccnc1 | 0.68 |
| O=C(NCCCn1ccnc1)Nc1cccc(Cl)c1 | 0.583 |
| O=C(CN1CCCC1)Nc1c2c(nc3ccccc13)N(Cc1ccccc1)CC2 | 1.74 |
| Clc1cccc(Cl)c1CSc1nnc2ccccn12 | 0.157 |
| O=C1OCCC1Sc1nnc(-c2ccc(Cl)cc2)n1Cc1ccccc1 (stereo not given) | -0.478 |
| Cc1ccc(CNC(=O)c2cc3c(C)nc4ccccc4c3o2)cc1 | 0.19 |
| O=C(CS(=O)(=O)c1ccc2ccccc2c1)Nc1ccccc1Cl | -0.351 |
| N#Cc1cc2c(nc1SCC(N)=O)CCCCC2 | -0.0763 |
| Cc1ccc(N2CN=C(c3ccccc3)NC2=S)cc1 | 0.328 |
| CCC(CC)NC(=O)/C=C/c1ccccc1Cl | -0.178 |
| c1ccc2c(NC3CCCC3)nnc(NC3CCCC3)c2c1 | 3.18 (active) |
| C/C(=C\C(=O)c1ccc(Br)cc1)NCc1ccccc1 | -0.0992 |
| Cn1cc(CNC(=O)C2CCCCC2)cn1 | -0.556 |
| CC(C)C(=O)Nc1cccc(NC(=O)c2ccc(Cl)cc2Cl)c1 | -0.304 |
| CCOC(=O)CSc1nc2ccccc2c(=O)n1C1CCCC1 | 0.684 |
| CCSc1nnc(NC(=O)C2(C)Cc3ccccc3C(=O)O2)s1 (stereo not given) | -0.0977 |
| Cc1ccc(NC(=O)CSc2nccn2Cc2ccccc2)cc1C | -0.465 |
| CCOC(=O)C1CCCN(C(=O)c2cc(=O)c3ccccc3o2)C1 (stereo not given) | 2.91 |
| CC(C)Oc1cc(NC(=O)CS(=O)CC(=O)Nc2cccc(C(F)(F)F)c2)c(Cl)cc1Cl (stereo not given) | 2.75 |
| O=C(O)CCc1ccc(S(=O)(=O)N2CCOCC2)cc1 | 0.0366 |
| O=C(NC(=S)Nc1ccccn1)c1ccco1 | 1.2 |
| CON(c1nc(N(C)C)nc(N(C)C)n1)S(=O)(=O)c1ccccc1Cl | -0.678 |
| CC(=O)Cc1nsc(NC(=O)c2cn(-c3ccccc3)nc2-c2ccc(Br)cc2)n1 | 0.229 |
| Cc1ccc(-n2c(Cc3cccn3C)nnc2SCC(=O)NC2CCCCC2)cc1 | 0.061 |

| SMILES | z-score |
| --- | --- |
| Cc1ccc(-n2c(CSc3nc(C)cc(C)n3)nnc2SCC(=O)NCc2ccco2)cc1 | 8.78 (active) |
| O=C(NCc1cccs1)c1cccnc1C(=O)O | 5.74 (active) |
| COc1ccccc1NS(=O)(=O)c1ccc(C)c(NC(=O)c2ccc(S(=O)(=O)N3CCCCCC3)cc2)c1 | -0.106 |
| CCOc1ccc2nc(NC(=S)N(C)C)sc2c1 | -0.436 |
| CCN=c1scc(-c2ccco2)n1/N=C/c1ccc(OC)c(O)c1 | 0.709 |
| O=c1c2c(nc3cc(-c4ccccc4)[nH]n13)CCC2 | -0.413 |
| COc1ccc2nc(/N=C/c3c(C)[nH]n(-c4ccc(C)cc4)c3=O)sc2c1 | 9.39 (active) |
| Cc1ccccc1NS(=O)(=O)c1cc(S(C)(=O)=O)ccc1Cl | -0.0663 |
| CCOC(=O)C(C)Sc1nc(C2CC2)cc(C(F)(F)F)c1C#N (stereo not given) | 1.1 |
| COc1ccc(C(=O)CSc2nnc(-c3ccc(C)cc3)o2)cc1 | 2.18 |
| S=c1[nH]nc(-c2ccco2)n1/N=C/c1ccccc1Cl | 1.07 |
| CC1=C(C(=O)OCC2CCCO2)C(c2ccc(C)o2)C2=C(CC(c3ccc(N(C)C)cc3)CC2=O)N1 (stereo not given) | -0.22 |
| Cc1ccc(-n2c(SCC(=O)N3CC(=O)Nc4ccccc43)nc3ccccc3c2=O)cc1 | -0.279 |
| CCCCc1ccc(-c2nc(N)n[nH]2)cc1 | 2.99 |
| Cc1ccccc1C(=O)NNC(=O)C(=O)Nc1cccc(Cl)c1C | 6.02 (active) |
| O=C(C1CCC(=O)N1Cc1ccccc1Cl)N1CCN(c2cccc(Cl)c2)CC1 (stereo not given) | -0.174 |
| CC1CC(C)CN(C(=S)Nc2ccc(SC(F)F)cc2)C1 (stereo not given) | 6.63 (active) |
| N#CCCN(C(=O)CSc1nc(-c2ccccc2)cn1N)c1ccc(F)cc1 | -0.2 |
| CC1CCCCN1CC(=O)Nc1ccc(Oc2ccccc2)cc1 (stereo not given) | 3.58 (active) |
| O=C(NCc1ccc(-c2nc3ccccc3s2)cc1)c1ccco1 | -0.111 |
| O=C(CCCn1c(=S)[nH]c2cc3c(cc2c1=O)OCO3)N1CCN(c2ccc(Cl)cc2)CC1 | -0.36 |
| CC1CC(C)CN(C(=S)Nc2ccc(OC(F)F)cc2)C1 (stereo not given) | -0.115 |
| O=C(c1cc(-c2ccccc2Cl)on1)N1CCN(C(=O)c2ccco2)CC1 | 0.424 |
| Cc1cc(C(=O)COc2ncnc3sccc23)c(C)n1C1CC1 | -0.349 |
| Cc1ccc2cc(CN(CCN3CCCC3)C(=O)Nc3ccccc3)c(=O)[nH]c2c1C | -0.236 |

| SMILES | z-score |
| --- | --- |
| Cc1ccc(S(=O)(=O)N2CCC(C(=O)NC3CCCCCC3)CC2)cc1 | -0.0732 |
| CCOC(=O)C1C(=O)NC(N2CCOCC2)=NC1c1ccco1 (stereo not given) | -0.222 |
| CCN(CC)CC(O)COCCC12CC3CC(CC(C3)C1)C2 (stereo not given) | 3.04 (active) |
| CCn1nnc(NC(=O)COc2cc(C)ccc2C(C)C)n1 | -0.0287 |
| Cc1c(CN(C)CCc2ccccc2)c(=O)n(-c2ccccc2)n1C | -0.04 |
| C#CC1(O)CC(C)N(C)C(C)C1 (stereo not given) | -0.0403 |
| CCn1c2ccccc2c2cc(/C=N/n3c(C)nnc3C)ccc21 | -1.04 |
| CC(C)(C)C(=O)NC1(C(F)(F)F)N=C2SCCN2C1=O (stereo not given) | -0.137 |
| CCCCn1c(-c2cccnc2)n[nH]c1=S | -0.106 |
| CCNC(=S)NNC(=O)c1csc(CC)c1 | -0.163 |
| COC(=O)C1(O)CC(C(C)C)=NN1C(=O)c1ccc(Cl)cc1 (stereo not given) | 0.417 |
| CC1CN(C(=O)CSc2nc(-c3ccc(F)cc3)cs2)CC(C)O1 (stereo not given) | -0.898 |
| Cc1onc(-c2ccccc2Cl)c1C(=O)NC1CCS(=O)(=O)C1 (stereo not given) | -0.0472 |
| CC(OC(=O)CN(C)S(=O)(=O)c1ccc(Cl)cc1)C(=O)Nc1ncc(Cl)cc1Cl (stereo not given) | -0.285 |
| CS(=O)(=O)c1ccc(Sc2nc3ccccc3[nH]2)c([N+](=O)[O-])c1 | -0.102 |
| Cc1ccc(NS(=O)(=O)c2cc([N+](=O)[O-])ccc2NNC(=S)Nc2cccc(Cl)c2)c(C)c1 | -0.12 |
| CC(C)(C)S(=O)(=O)c1ccc(S(=O)(=O)C(C)(C)C)s1 | 2.32 |
| CCCc1nc(SCC(=O)N2CCC(Cc3ccccc3)CC2)c2c(=O)n(C)c(=O)n(C)c2n1 | 1.98 |
| Cc1ccccc1-c1nn[nH]n1 | -0.33 |
| COc1ccc(C(=O)CSc2ccc(-c3ccccc3)nn2)cc1 | -0.139 |
| O=C(OC(C(=O)NC1CCCCC1)c1ccccc1)c1ccco1 (stereo not given) | -0.0658 |
| O=C(Nc1ccccc1)C1=C(O)CC(c2ccc(Cl)cc2)N2CCN=C12 (stereo not given) | -0.724 |
| CCOC(=O)c1c(NC(=O)c2ccccc2N(C)S(=O)(=O)c2ccccc2)sc2c1CCCC2 | -0.168 |
| CS(=O)(=O)Nc1ccc(-c2n[nH]c(=S)n2-c2ccccc2)cc1 | 0.118 |
| CC(NS(=O)(=O)c1ccc(CCC(=O)N2CCN(C)CC2)cc1)c1ccccc1 (stereo not given) | -0.349 |
